# Measurements as given in PubChem BioAssay AID651661 (Broad Institute, 2012).
# About 2,300 (0.66%) of roughly 350,000 compounds were called active.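 The calls were made as follows: active = mean inhibition of at least 50% after viability correction, with every replicate also passing that limit; inconclusive = mean reaches 50% but only one of two replicates passes; inactive = the rest.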 For the sample, actives were picked, then their nearest neighbours and some compounds at random.
# Assay: blockers of EWS/Fli transcriptional output – A673 cells, NR0B1 luciferase, luminescence, MLPCN library, primary screen (AID 651661);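 also: firefly luciferase signal divided by Alamar Blue viability fluorescence both relative to DMSO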
# Settings: A673 NR0B1-luciferase reporter, viability-normalised; at 12.6 µM; active compounds read high
row,Compound,inhibition
1,COc1ccc(-c2nc(CCNC(=O)c3ccc(Br)o3)cs2)cc1,-1.15% (inactive)
2,O=C(C1CCC1)N1CCN(c2ccccc2)CC1,-2.08% (inactive)
3,CCCNC(=O)N1[C@@H]2Cn3c(ccc(-c4ccc(OC)cc4)c3=O)[C@H]1[C@@H](C(=O)NC1CCC1)[C@@H]2CO,0.758% (inactive)
4,S=C(c1ccc(-c2ccccc2)o1)N1CCCCC1,-59.7% (inactive)
5,CN(CCO)c1ccc(/C=N/Nc2nncc3ccccc23)cc1,67.2% (active)
6,C[C@H](CO)N1C[C@H](C)[C@@H](CN(C)C(=O)NC2CCCCC2)Oc2ccc(NC(=O)c3ccncc3)cc2CC1=O,-1.15% (inactive)
7,CNC[C@H]1OCCCC[C@@H](C)Oc2ccc(NC(=O)Nc3ccc(C(F)(F)F)cc3)cc2C(=O)N([C@H](C)CO)C[C@H]1C,-7.97% (inactive)
8,CN1CCN(CCCNC(=O)c2ccc(/C=C3\Oc4ccccc4N(Cc4ccc(Cl)cc4)C3=O)cc2)CC1,62.2% (active)
9,O=C1/C(=C/c2ccc(F)cc2)SC(=S)N1CCCC(=O)N1CCCCC1CCO (centres undefined),-2.88% (inactive)
10,C[C@H](CO)N1C[C@H](C)[C@@H](CN(C)Cc2ccc(-c3ccccc3)cc2)Oc2ccc(NC(=O)CCC(F)(F)F)cc2CC1=O,72.1% (active)
11,Cc1ccc2[nH]c(=O)c(CC(=O)O)c(-c3ccccc3)c2c1,-1.99% (inactive)
12,C[C@@H]1CCCCO[C@@H](CN(C)Cc2ccncc2)[C@H](C)CN([C@H](C)CO)C(=O)c2cc(NC(=O)NC3CCCCC3)ccc2O1,0.242% (inactive)
13,COc1cccc(-n2c(=S)[nH]c3c(oc4ccccc43)c2=O)c1,-11.6% (inactive)
14,Cc1ccc2nc(-c3ccc(Br)cc3)cn2c1,71.9% (active)
15,COc1ccc(CN(C)C[C@@H]2OCCCC[C@@H](C)Oc3ccc(NS(=O)(=O)c4ccc(C)cc4)cc3C(=O)N([C@@H](C)CO)C[C@H]2C)cc1,-18.8% (inactive)
16,O=C1/C(=C\c2ccc([N+](=O)[O-])cc2)CS(=O)(=O)C/C1=C/c1ccc([N+](=O)[O-])cc1,74.9% (active)
17,CO[C@@H]1CN(C)C(=O)c2ccc(NC(=O)c3ccc(F)cc3)cc2OC[C@H](C)N(C)C[C@H]1C,4.5% (inactive)
18,CCC(C)Cn1c(O)cc2nn(-c3nc4ccccc4s3)c(=O)c-2c1C (centres undefined),64.5% (active)
19,CO[C@H]1CN(C)C(=O)c2ccc(NS(C)(=O)=O)cc2OC[C@@H](C)N(Cc2ccccc2)C[C@H]1C,-2.52% (inactive)
20,COc1ccc(S(=O)(=O)N2CCCCN3[C@H](C2)[C@H](c2ccc(C4=CCCC4)cc2)[C@@H]3CO)cc1,-9.53% (inactive)
21,O=C(C1CC1)N1CC(=O)N2[C@H](CO)[C@@H](c3ccc(-c4ccccc4F)cc3)[C@@H]2C1,-0.073% (inactive)
22,O=C(CCl)Nc1ccc(Sc2ccc(NC(=O)CCl)cc2)cc1,66.1% (active)
23,Cc1noc(C)c1NC(=O)Nc1ccc2c(c1)CC(=O)N([C@H](C)CO)C[C@@H](C)[C@@H](CN(C)Cc1ccc(C(F)(F)F)cc1)O2,7.38% (inactive)

row,Compound,inhibition
1,CC(C)OC(=O)c1ccc(NCc2cc(O)ccc2O)cc1Cl,59.4% (active)
2,Clc1ccc(Nc2ccc3ccccc3n2)cc1,-53.3% (inactive)
3,CCN(CC)CCNC(=O)c1ccc(NC(=O)c2cc(-c3ccncc3)nc3ccccc23)cc1,8.49% (inactive)
4,Cc1cccc(-n2ncc3c(=O)[nH]c(SCC(=O)Nc4cc(C)on4)nc32)c1,-9.98% (inactive)
5,CC(=O)Nc1cccc(-c2ccnc3c2CC(C)(C(=O)NCc2ccccc2)O3)c1 (centres undefined),56.4% (active)
6,C[C@H]1CN([C@@H](C)CO)C(=O)c2ccccc2-c2ccccc2CO[C@@H]1CN(C)C(=O)CCN(C)C,2.93% (inactive)
7,CCCNC(=O)N1C[C@@H](C)[C@@H](OC)CN(C)C(=O)c2ccc(NC(=O)C3CCC3)cc2OC[C@@H]1C,-1.5% (inactive)
8,C[C@H](CO)N1C[C@H](C)[C@@H](CN(C)Cc2ccncc2)Oc2ncc(C#CC3CC3)cc2C1=O,-3.48% (inactive)
9,O=C(c1ccccc1)N1CCN(c2cc(-c3ccccc3)nc3cc(-c4cccc(Cl)c4)nn23)CC1,-22.8% (inactive)
10,COc1cc(SC)ccc1C(=O)NNC(=O)C1COc2ccccc2O1 (centres undefined),-2.85% (inactive)
11,COCC(=O)Nc1ccc2c(c1)C(=O)N(C)C[C@H](OC)[C@@H](C)CN(CCc1ccccc1)[C@@H](C)CO2,2.64% (inactive)
12,Cc1ccc(-n2c(-c3ccc(Cl)cc3)n[nH]c2=S)cc1,3.61% (inactive)
13,COc1cccc(S(=O)(=O)N[C@H]2CC[C@H](CCN)O[C@H]2CO)c1,-10.4% (inactive)
14,COCC(=O)Nc1ccc2c(c1)C(=O)N(C)[C@@H]1CC[C@H](CC(=O)NCCc3ccccc3)O[C@@H]1CO2,6.92% (inactive)
15,CC(C)C#Cc1ccc([C@H]2[C@@H](CO)N3CCCCN(C(=O)Nc4ccccc4)C[C@H]23)cc1,1.61% (inactive)
16,COc1ccc2c3c([nH]c2c1)[C@@H](CO)N(C(=O)CN1CCOCC1)CC31CCN(C)CC1,-7.25% (inactive)
17,COc1ccc2c3c(n(C)c2c1)[C@@H](CO)N(CC1CC1)CC31CN(C(=O)Nc2c(C)noc2C)C1,-1.03% (inactive)
18,CCOc1ncccc1C(=O)Nc1ccc2c(c1)OCCO2,-5.13% (inactive)
19,C[C@@H]1CN([C@H](C)CO)C(=O)c2cccc(NS(=O)(=O)c3cn(C)cn3)c2O[C@H]1CN(C)S(=O)(=O)c1ccc(Cl)cc1,1.45% (inactive)
20,Cc1ccccc1S(=O)(=O)N1[C@@H]2CNC[C@H]1C2c1ccc(-c2cccnc2)cc1 (some centres undefined),-4.81% (inactive)
21,CCOC(=O)C(=Cc1ccccc1)C(=O)c1ccccc1,-15.6% (inactive)
22,CCCC(=O)N1CC2(C1)CN(C(=O)COC)[C@@H](CO)c1c2c2ccc(OC)cc2n1C,23.9% (inactive)
23,O=C(C[C@@H]1CC[C@H]2[C@@H](COC[C@H](O)CN2Cc2ccc(F)cc2)O1)N1CCc2ccccc2C1,2.81% (inactive)

row,Compound,inhibition
1,Clc1ccc2nc(-c3ccccc3)nc(C(Cl)Cl)c2c1,68.5% (active)
2,CO[C@H]1CN(C)C(=O)c2ccc(NC(=O)NC(C)C)cc2OC[C@@H](C)N(C(=O)CN(C)C)C[C@H]1C,8.16% (inactive)
3,CCn1c(C)c(C)c2cc(C(=O)N3CCN(c4cccc(C)c4C)CC3)ccc21,5.16% (inactive)
4,CC[C@]1(O)C[C@@H]2CN(CCc3c([nH]c4ccccc34)[C@@](C(=O)OC)(c3cc4c(cc3OC)N(C)[C@H]3[C@@](O)(C(=O)OC)[C@H](OC(C)=O)[C@]5(CC)C=CCN6CC[C@]43[C@@H]65)C2)C1,63% (active)
5,CCC(=O)Nc1ccc2c(c1)C(=O)N(C)[C@H]1CC[C@H](CC(=O)NC3Cc4ccccc4C3)O[C@H]1CO2,4.71% (inactive)
6,Cc1cccc(-n2ncc(Cl)c(Cl)c2=O)c1,79.8% (active)
7,C[C@@H]1CN([C@H](C)CO)C(=O)c2cc(NC(=O)C3CCCCC3)ccc2O[C@@H]1CN(C)CC1CCCCC1,1.73% (inactive)
8,CO[C@@H]1CN(C)C(=O)c2cc(NC(=O)C3CC3)ccc2OC[C@H](C)N(CC2CC2)C[C@H]1C,-3.56% (inactive)
9,CNC[C@H]1Oc2cc(C#CC3CCCC3)ccc2S(=O)(=O)N([C@H](C)CO)C[C@@H]1C,3.9% (inactive)
10,COc1cccc(CNC(=O)c2nnn(CC(=O)Nc3cc(Cl)ccc3C)c2N)c1,2.98% (inactive)
11,O=c1oc2ccccc2cc1-c1cn(-c2ccccc2)c(=S)[nH]1,67.6% (active)
12,Cc1cccc(CNS(=O)(=O)c2ccc(-c3cnc(C4CC4)o3)cc2)c1,-1.32% (inactive)
13,C[C@H]1CCCCO[C@H](CN(C)C(=O)CCC(F)(F)F)[C@@H](C)CN([C@@H](C)CO)C(=O)c2cc(NC(=O)Cc3ccccc3)ccc2O1,6.65% (inactive)
14,Cc1ccccc1S(=O)(=O)N1C[C@@H]2N[C@H](C1)C2c1ccc(-c2cccc(C(=O)N(C)C)c2)cc1 (some centres undefined),-5.91% (inactive)
15,Cc1ccccc1S(=O)(=O)N1[C@H](CO)[C@@H](c2ccc(-c3ccccc3)cc2)[C@@H]1C#N,18.6% (inactive)
16,C[C@H](CO)N1C[C@H](C)[C@@H](CN(C)S(=O)(=O)c2ccc([N+](=O)[O-])cc2)OCc2ccccc2-c2c(n(C)c3ccccc23)C1=O,14.6% (inactive)
17,C[C@H]1CN([C@@H](C)CO)C(=O)Cc2cc(NC(=O)CCCCCC(=O)Nc3ccccc3N)ccc2O[C@@H]1CN(C)Cc1ccncc1,-9.64% (inactive)
18,C[C@@H]1CN([C@H](C)CO)C(=O)c2cc(NC(=O)Nc3ccc(F)cc3)ccc2O[C@@H](C)CCCCO[C@@H]1CN(C)CC1CCCCC1,58.8% (active)
19,CCOc1cc(/C=C(/C#N)c2ccc(Cl)cc2)cc(Cl)c1OCC(=O)O,67.4% (active)
20,O=C1CN(S(=O)(=O)c2ccccc2)C[C@H]2[C@H](c3ccc(C#CCc4ccccc4)cc3)[C@@H](CO)N12,-2.75% (inactive)
21,COc1cccc(C(=O)Nc2ccc3c(c2)C(=O)N(C)C[C@@H](OC)[C@H](C)CN(C(=O)C2CCOCC2)[C@H](C)CO3)c1,-12.9% (inactive)
22,COc1ccc2c3c(n(C)c2c1)[C@H](CO)NCC31CCN(C(=O)Nc2ccccc2F)CC1,9.22% (inactive)
23,O=C(NCc1cccc(F)c1)[C@H]1[C@H](CO)[C@H]2Cn3c(cccc3=O)[C@@H]1N2,-7.63% (inactive)
